These results are taken from PubChem BioAssay AID588774 (The Scripps Research Institute Molecular Screening Center, 2011).

Assay [1] can be described thus: pPAFAH inhibition and serine hydrolase selectivity, SAR follow-up, selectivity assay for pPAFAH inhibitor project, biochemical, gel-based, FP-Rh fluorescence, complex proteome, SAR compounds (AID 588774).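 For inhibition: 0% = DMSO-only band intensity and 100% = blank gel background.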 The conditions noted are these: gel-based competitive ABPP, MW 32 kDa, anti-targets inhibited, at 10 µM.
Assay [2] concerns MW 32 kDa. Described as above. The conditions noted are these: gel-based competitive ABPP, at 10 µM, stronger effect = higher value.

Activity calls are given as the source filed them.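 Rule for the calls: active = target enzyme inhibited at least 50% at a set dose, and selective over every off-target enzyme by a set factor; inactive = weaker inhibition or too little selectivity.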

In general, inhibition refers to the change of the read-out against control, counted positive when it falls. `Cc1cc(N2CCN(C(=O)Oc3ccc(-c4ccccc4)cc3)CC2)c2ccccc2n1` returned an anti-target count in assay [1] of 0. In addition, in assay [2], the inhibition was 0% (inactive).
On to `Cc1cc(N2CCN(C(=O)n3ncc(-c4ccc(Cl)c(Cl)c4)n3)CC2)c2ccccc2n1`, for which the anti-target count in assay [1] stood at 8. Moreover, the inhibition in assay [2] was 50% (inactive).
For `O=C(Oc1noc2cc(Cl)ccc12)N1CCOCC1`, the anti-target count in assay [1] stood at 3. Moreover, in assay [2], the inhibition was 30% (inactive).
The corresponding values for `Cc1cc(N2CCN(C(=O)Oc3ccc(-n4cccc4)cc3)CC2)c2ccccc2n1` are 0 and 0% (inactive).
The corresponding values for `Cc1cc(N2CCN(C(=O)Oc3noc4cc(Cl)ccc34)CC2)c2ccccc2n1` are 4 and 0% (inactive).
The like results for `Cc1cc(N2CCN(C(=O)Oc3ccc([N+](=O)[O-])cc3)CC2)c2ccccc2n1` were, in that order, 2 and 0% (inactive).
In assay [1], `Cc1cc(N2CCN(C(=O)Oc3ccc(C(F)(F)F)cc3)CC2)c2ccccc2n1` showed an anti-target count of 1. The inhibition in assay [2] is 0% (inactive).
The corresponding values for `Cc1cc(N2CCN(C(=O)Oc3ccc(C4CCCCC4)cc3)CC2)c2ccccc2n1` are 0 and 0% (inactive).
The corresponding values for `Cc1cc(N2CCN(C(=O)Oc3ccc(-c4ccc(Br)cc4)cc3)CC2)c2ccccc2n1` are 0 and 0% (inactive).
The corresponding values for `O=C(N1CCOCC1)n1oc2cc(Cl)ccc2c1=O` are 6 and 39% (inactive).
In assay [1], `Cc1cc(N2CCN(C(=O)n3ncc(-c4ccc([N+](=O)[O-])cc4)n3)CC2)c2ccccc2n1` had an anti-target count of 9. Also, the inhibition in assay [2] is 85% (inactive).
Consider `COc1ccc(-c2cnn(C(=O)N3CCN(c4cc(C)nc5ccccc45)CC3)n2)cc1`, for which, in assay [1], the anti-target count turned out to be 8. Also, in assay [2], the inhibition was 67% (inactive).
The corresponding values for `O=C(Oc1noc2cc(Cl)ccc12)N1CCCCC1` are 2 and 0% (inactive).
